In PubChem BioAssay:
For some of these results: Measured potencies and affinities stand elsewhere. Calls of active or inactive are those of the source.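 The calls were made as follows, unless noted: active = calcium signal ratio cut to more than 3 SD under the fully stimulated control mean yet still positive, in both repeats and the primary screen; inactive = the rest.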

How the values were obtained:
[1] = tested on: TRPC4 beta (transient receptor potential cation channel C4), mouse; assay: TRPC4 cation channel opening, retest – cell-based, Fluo4 calcium, HEK293 TRPC4beta/mu-opioid, duplicates, 10 µM, confirmation (AID 2426;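 active = fluorescence ratio normalized to control raised more than 50% in primary screen plus both repeat runs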); settings: Fluo4 calcium fluorescence, at 10 µM; active compounds read high
[2] = tested on: transient receptor potential cation channel C4 beta (TRPC4), mouse; assay: TRPC4 cation channel opening, second retest – cell-based, second round, Fluo4, HEK293 TRPC4beta/mu-opioid, 1 µM, confirmation (AID 2461;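 active = primary screen active and over 50% activation in each of two duplicate runs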); settings: Fluo4 calcium fluorescence, at 1 µM; active compounds read high
[3] = tested on: TRPC4 (transient receptor potential cation channel C4 beta), mouse; assay: potentiation of DAMGO EC20 TRPC4 response – cell-based, second round, Fluo-4, HEK293 TRPC4beta/mu-opioid, 1 µM, confirmation (AID 2554;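 active = primary screen hit whose fluorescence ratio, in both repeats, exceeds the weak agonist control mean by 3 SD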); settings: DAMGO EC20, Fluo-4 calcium flux, at 1 µM; active compounds read high
[4] = tested on: TRPC4 beta (transient receptor potential cation channel C4), mouse; assay: potentiation of DAMGO EC20 TRPC4 response – cell-based, Fluo-4, HEK293 TRPC4beta/mu-opioid, confirmation (AID 2555;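 active = primary screen hit whose calcium fluorescence ratio, in both repeats, exceeds the weak agonist control mean by 3 SD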); settings: DAMGO EC20, Fluo-4 calcium flux, at 10 µM; active compounds read high
[5] = target: Short transient receptor potential channel 4 (Mus musculus) (UniProt Q9QUQ5); assay: blockers of DAMGO-evoked TRPC4 calcium flux – cell-based, Fluo4, HEK293 TRPC4beta/mu-opioid, confirmation (AID 2636;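 active = calcium signal cut by more than 3 SD below the full-agonist control yet still positive, in both repeats and the earlier primary screen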); settings: at 10 µM; active compounds read high
[6] = target: Short transient receptor potential channel 4 (Mus musculus) (UniProt Q9QUQ5); assay: blockers of DAMGO-evoked TRPC4 calcium flux – cell-based, second round, Fluo4, HEK293 TRPC4beta/mu-opioid, 1 µM, confirmation (AID 2637); settings: at 1 µM; active compounds read high
[7] = target: Short transient receptor potential channel 4 (Mus musculus) (UniProt Q9QUQ5); assay: calcium entry via TRPC4 opening agents – cell-based, HEK293 TRPC4/mu-opioid, Fluo-4 calcium, dose response (AID 434937;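 active = primary screen activator hit with a dose response curve and TRPC4 channel activation at any tested dose; inactive = no activation, no dose response, or not a primary hit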); settings: HEK293 TRPC4 cells, Fluo-4 calcium fluorescence ratio; series mostly up to 20 µM
[8] = target: Short transient receptor potential channel 4 (Mus musculus) (UniProt Q9QUQ5); assay: potentiation of DAMGO-evoked TRPC4 calcium signal – cell-based, HEK293 TRPC4/mu-opioid, Fluo-4 calcium, EC20 DAMGO, dose response (AID 434941;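 active = earlier screen potentiator hit that boosts the TRPC4 ion channel at some dose, with a dose response; inactive = no potentiation, no dose response, or not a prior hit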;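 also: calcium entry triggered by an EC20 dose of DAMGO at the co-expressed mu-opioid receptor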); settings: HEK293 TRPC4/mu-opioid cells, Fluo-4 calcium fluorescence; series mostly up to 20 µM
[9] = target: Short transient receptor potential channel 4 (Mus musculus) (UniProt Q9QUQ5); assay: block of DAMGO-driven TRPC4 calcium entry – cell-based, HEK293 TRPC4/mu-opioid, Fluo-4 calcium, dose response (AID 434942;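 active = primary screen inhibitor hit that blocks the TRPC4 channel at some tested dose, yielding a dose curve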); settings: HEK293 TRPC4/mu-opioid cells, DAMGO-evoked Fluo-4 calcium ratio; series mostly up to 20 µM
[10] = target: Short transient receptor potential channel 6 (Mus musculus) (UniProt Q61143); assay: TRPC6 blockade by TRPC4 inhibitor hits – cell-based, HEK293, membrane potential dye, duplicate, selectivity assay for TRPC4 inhibitor project, confirmation (AID 434948;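 active = active in primary screen and both duplicates, each dropping signal beyond three positive-control SD with fluorescence still positive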); settings: HEK293 TRPC6, membrane potential dye fluorescence, at 10 µM, stimulated with maximal-effect acetylcholine; active compounds read high
[11] = target: Short transient receptor potential channel 6 (Mus musculus) (UniProt Q61143); assay: TRPC6 opening by TRPC4 activator hits – cell-based, HEK293, membrane potential dye, duplicate, selectivity assay for TRPC4 activator project, confirmation (AID 434950;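 active = membrane potential signal rise above negative control mean plus 3 SD in both duplicates, also active in the earlier TRPC4 screen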); settings: HEK293 TRPC6, membrane potential fluorescence, at 10 µM; activation: active compounds read high; outcome: activation
[12] = target: Short transient receptor potential channel 6 (Mus musculus) (UniProt Q61143); assay: positive modulators of mouse TRPC6 channel – HEK293 cells, membrane potential dye, duplicate, selectivity assay for TRPC4 potentiator project, confirmation (AID 434952;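 active = compound raising the membrane signal above positive-control mean plus 3 SD in both repeats, and a primary screen hit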); settings: HEK293 TRPC6, membrane potential dye fluorescence, at 10 µM, maximal acetylcholine added after compound; active compounds read high
[13] = target: Short transient receptor potential channel 4 (Mus musculus) (UniProt Q9QUQ5); assay: calcium flux activators in TRPC4/5HT1a cells, counter-screen for TRPC4 activator project, cell-based, second counter screen, HEK293 TRPC4/5HT1a, Fluo-4 (AID 434977;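 active = calcium signal rise above buffer-control mean plus 5 SD in both duplicates, and also a hit in the primary screen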); settings: Fluo-4 calcium flux, at 10 µM; active compounds read high
[14] = serotonin-gated TRPC4 signal block – cell-based, second counter screen, HEK293 TRPC4/5HT1a, Fluo-4, counter-screen for TRPC4 inhibitor project, confirmation (AID 434978;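 active = primary screen active whose calcium signal fell more than 3 SD beyond the full-serotonin control mean in both duplicate plates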;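 also: serotonin given first at submaximal then at maximal dose after compound preincubation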); settings: Fluo-4 calcium flux, at 10 µM, serotonin added to trigger calcium flux; active compounds read high
[15] = tested on: TRPC4 (mouse), co-expressed with 5HT1a in HEK293; assay: enhancement of serotonin-evoked TRPC4 response – cell-based, second counter screen, HEK293 TRPC4/5HT1a, Fluo-4, counter-screen for TRPC4 potentiator project, confirmation (AID 434979;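 active = signal rise over 3 SD above mean of control wells given weak agonist, in both repeats and first screen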); settings: Fluo-4 calcium flux, at 10 µM, serotonin added at its EC20 dose; active compounds read high
[16] = nonspecific calcium rise without TRPC4 – cell-based, HEK293 mu-opioid receptor line, counter-screen for TRPC4 activator project, confirmation (AID 449723;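 active = hit in primary screen, with calcium signal over 5 SD above buffer well mean in both duplicates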;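 also: counter screen cells carry the mu-opioid receptor alone and lack TRPC4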); settings: HEK293 mu-opioid cells, Fluo-4 calcium fluorescence, at 10 µM; active compounds read high
[17] = nonspecific potentiation of DAMGO calcium response – cell-based, HEK293 mu-opioid receptor line, counter-screen for TRPC4 allosteric potentiator project, confirmation (AID 449724;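 active = calcium signal rise more than 3 SD above the low-dose agonist control mean, in both duplicate plates and the primary screen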); settings: HEK293 mu-opioid receptor cells, Fluo-4 calcium flux, at 10 µM, compound added before EC20 DAMGO stimulus; active compounds read high

Chain of Short transient receptor potential channel 6 (Mus musculus) (Q61143 whole entry, looked up): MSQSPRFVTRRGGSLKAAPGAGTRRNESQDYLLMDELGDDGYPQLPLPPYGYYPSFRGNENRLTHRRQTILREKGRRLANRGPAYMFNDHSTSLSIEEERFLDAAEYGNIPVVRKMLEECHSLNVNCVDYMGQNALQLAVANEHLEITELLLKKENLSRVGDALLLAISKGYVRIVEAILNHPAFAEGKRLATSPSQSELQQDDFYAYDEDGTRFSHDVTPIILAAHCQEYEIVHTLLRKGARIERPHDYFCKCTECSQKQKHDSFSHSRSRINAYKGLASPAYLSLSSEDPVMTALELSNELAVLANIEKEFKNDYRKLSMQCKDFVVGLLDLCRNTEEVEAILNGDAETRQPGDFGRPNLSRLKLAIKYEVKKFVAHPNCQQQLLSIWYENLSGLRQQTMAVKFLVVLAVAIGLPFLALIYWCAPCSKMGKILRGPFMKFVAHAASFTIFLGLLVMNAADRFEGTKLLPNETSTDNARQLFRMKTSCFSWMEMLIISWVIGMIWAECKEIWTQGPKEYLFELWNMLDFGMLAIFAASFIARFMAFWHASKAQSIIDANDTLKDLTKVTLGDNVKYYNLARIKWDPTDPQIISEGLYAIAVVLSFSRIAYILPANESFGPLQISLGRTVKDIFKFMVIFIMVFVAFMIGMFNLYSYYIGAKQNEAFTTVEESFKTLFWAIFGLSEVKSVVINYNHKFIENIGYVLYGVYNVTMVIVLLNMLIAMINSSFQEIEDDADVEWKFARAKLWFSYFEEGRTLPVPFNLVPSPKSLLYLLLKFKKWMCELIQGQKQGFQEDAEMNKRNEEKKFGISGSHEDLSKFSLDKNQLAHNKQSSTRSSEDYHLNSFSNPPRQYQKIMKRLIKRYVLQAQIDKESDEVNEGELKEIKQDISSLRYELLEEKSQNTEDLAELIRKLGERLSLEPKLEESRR
Chain of Short transient receptor potential channel 4 (Mus musculus) (Q9QUQ5 whole entry, looked up): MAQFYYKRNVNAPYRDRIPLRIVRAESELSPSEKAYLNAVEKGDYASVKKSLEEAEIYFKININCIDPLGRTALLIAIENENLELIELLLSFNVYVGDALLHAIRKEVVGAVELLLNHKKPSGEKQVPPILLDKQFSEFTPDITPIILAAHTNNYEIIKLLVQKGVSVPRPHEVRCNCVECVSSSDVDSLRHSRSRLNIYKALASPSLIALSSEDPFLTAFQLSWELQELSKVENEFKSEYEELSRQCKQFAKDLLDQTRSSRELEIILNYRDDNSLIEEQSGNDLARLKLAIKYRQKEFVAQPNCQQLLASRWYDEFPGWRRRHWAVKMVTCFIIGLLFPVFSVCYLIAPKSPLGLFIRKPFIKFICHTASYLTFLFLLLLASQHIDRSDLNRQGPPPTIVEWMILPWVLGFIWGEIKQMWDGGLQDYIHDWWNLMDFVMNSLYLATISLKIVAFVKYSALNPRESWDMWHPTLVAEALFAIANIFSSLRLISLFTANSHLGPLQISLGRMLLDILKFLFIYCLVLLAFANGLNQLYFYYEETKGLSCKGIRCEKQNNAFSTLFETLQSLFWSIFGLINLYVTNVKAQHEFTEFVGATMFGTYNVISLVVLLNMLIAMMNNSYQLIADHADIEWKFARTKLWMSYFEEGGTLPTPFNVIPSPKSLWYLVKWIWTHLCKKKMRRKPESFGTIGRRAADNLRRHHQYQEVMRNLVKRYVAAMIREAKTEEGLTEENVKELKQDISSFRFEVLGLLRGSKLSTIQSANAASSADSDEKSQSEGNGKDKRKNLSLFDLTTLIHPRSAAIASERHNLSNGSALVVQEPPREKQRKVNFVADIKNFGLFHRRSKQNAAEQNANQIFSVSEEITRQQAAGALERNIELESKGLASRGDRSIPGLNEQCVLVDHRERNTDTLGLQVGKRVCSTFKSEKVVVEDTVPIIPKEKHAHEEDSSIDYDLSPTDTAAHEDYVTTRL

Row | Compound | outcome [1] | outcome [2] | outcome [3] | potentiation [4] | outcome [5] | outcome [6] | outcome [7] | outcome [8] | outcome [9] | outcome [10] | outcome [11] | outcome [12] | outcome [13] | outcome [14] | potentiation [15] | outcome [16] | outcome [17] | outcome [4] | outcome [15]
1 | O=C(Nc1ccc2c(c1)OCO2)c1cnn2cccnc12 | inactive | inactive | inactive | 38% (active) | inactive | inactive | inactive | inactive | inactive | inactive | inactive | inactive | inactive | inactive | 48.5% (active) | inactive | inactive |  | 
2 | Cc1ccc(-c2cc(C(=O)NCCCN3CCCC3)c3ccccc3n2)cc1C | inactive | inactive | inactive |  | inactive | inactive | inactive | inactive | inactive | inactive | inactive | inactive | inactive | inactive | 17.7% (active) | inactive | inactive | inactive | 
3 | CC(C)(C)n1cnc2cc(NCc3ccc(Br)cc3)ccc21 | inactive | inactive | inactive |  | inactive | inactive | inactive | inactive | inactive | inactive | inactive | inactive | inactive | inactive | 8.63% (active) | inactive | inactive | inactive | 
4 | O=C(O)c1ccc(N2CCN(C(c3ccccc3)c3ccccc3)CC2)c([N+](=O)[O-])c1 | inactive | inactive | inactive |  | inactive | inactive | inactive | inactive | inactive | inactive | inactive | inactive | inactive | inactive |  | inactive | inactive | inactive | inactive
5 | O=C(NCCCN1CCOCC1)C1CCN(S(=O)(=O)c2c(Cl)cccc2Cl)CC1 | inactive | inactive | inactive |  | inactive | inactive | inactive | inactive | inactive | inactive | inactive | inactive | inactive | inactive |  | inactive | inactive | inactive | inactive
6 | O=C(CN1CCCC1)N1c2ccccc2Sc2ccc(C(F)(F)F)cc21 | inactive | inactive | inactive |  | inactive | inactive | inactive | inactive | inactive | inactive | inactive | inactive | inactive | inactive |  | inactive | inactive | inactive | inactive
7 | CCN1CCN(c2ccc(NC(=O)CCc3c(C)nc4c(-c5ccc(F)cc5)c(C)nn4c3C)cc2)CC1 | inactive | inactive | inactive |  | inactive | inactive | inactive | inactive | inactive | inactive | inactive | inactive | inactive | inactive |  | inactive | inactive | inactive | inactive
8 | CCOC(=O)C1CCN(c2nc3ccccc3nc2C(C#N)C(=O)OCCOC)CC1 (stereo not drawn) | inactive | inactive | inactive |  | inactive | inactive | inactive | inactive | inactive | inactive | inactive | inactive | inactive | inactive |  | inactive | inactive | inactive | inactive
9 | CC[n+]1c(/C=C/c2ccc(OC(C)=O)c(OC)c2)ccc2ccccc21 | inactive | inactive | inactive |  | inactive | inactive | inactive | inactive | inactive | inactive | inactive | inactive | inactive | inactive |  | inactive | inactive | inactive | inactive
10 | COc1cc2nc(=S)n3[nH]c(CCn4nc(C)cc4C)nc3c2cc1OC | inactive | inactive | inactive |  | inactive | inactive | inactive | inactive | inactive | inactive | inactive | inactive | inactive | inactive |  | inactive | inactive | inactive | inactive
11 | Cc1ccc(NS(=O)(=O)c2cc(C(=O)N3CCc4ccccc4C3)ccc2Cl)cc1 | inactive | inactive | inactive |  | inactive | inactive | inactive | inactive | inactive | inactive | inactive | inactive | inactive | inactive | 9.01% (active) | inactive | inactive | inactive | 
12 | O=C(/C=C/c1ccccc1Cl)N(c1ccccn1)C1CCCCC1 | inactive | inactive | inactive |  | inactive | inactive | inactive | inactive | inactive | inactive | inactive | inactive | inactive | inactive |  | inactive | inactive | inactive | inactive
13 | COc1ccc(Br)cc1CN1CCC(N2CCCC2)CC1 | inactive | inactive | inactive |  | inactive | inactive | inactive | inactive | inactive | inactive | inactive | inactive | inactive | inactive | 13.5% (active) | inactive | inactive | inactive | 
14 | NC(N)=NN=C1CCC(c2ccccc2)CC1 (stereo not drawn) | inactive | inactive | inactive |  | inactive | inactive | inactive | inactive | inactive | inactive | inactive | inactive | inactive | inactive |  | inactive | inactive | inactive | inactive
